Hits are enriched below; roughly 3.4% of the tested compounds scored in any of these assays.
PLCb3 inh: human PLC-beta3 inhibitors, primary screen, biochemical, fluorescence; 1-phosphatidylinositol 4,5-bisphosphate phosphodiesterase beta-3 (Homo sapiens), Q01970; Purified PLC-beta3, fluorogenic substrate; inhibition, % at 12.2 µM; 370,000 compounds, 0.18% hits; in the data active means inhibition above about 11%
ADAM10 inh: human ADAM10 inhibitors, primary screen, biochemical, QFRET, HTS | recombinant ADAM10, EDANS/DABCYL FRET peptide cleavage, 3 h | inhibition, % at 7 µM | 370,000 compounds, 0.62% hits;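 active means inhibition above a per-campaign cutoff equal to the mean of compounds falling between control-based bounds plus 3 SD, cut at about 20% in these data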
Target sequence (O14672 214-748 limits assumed): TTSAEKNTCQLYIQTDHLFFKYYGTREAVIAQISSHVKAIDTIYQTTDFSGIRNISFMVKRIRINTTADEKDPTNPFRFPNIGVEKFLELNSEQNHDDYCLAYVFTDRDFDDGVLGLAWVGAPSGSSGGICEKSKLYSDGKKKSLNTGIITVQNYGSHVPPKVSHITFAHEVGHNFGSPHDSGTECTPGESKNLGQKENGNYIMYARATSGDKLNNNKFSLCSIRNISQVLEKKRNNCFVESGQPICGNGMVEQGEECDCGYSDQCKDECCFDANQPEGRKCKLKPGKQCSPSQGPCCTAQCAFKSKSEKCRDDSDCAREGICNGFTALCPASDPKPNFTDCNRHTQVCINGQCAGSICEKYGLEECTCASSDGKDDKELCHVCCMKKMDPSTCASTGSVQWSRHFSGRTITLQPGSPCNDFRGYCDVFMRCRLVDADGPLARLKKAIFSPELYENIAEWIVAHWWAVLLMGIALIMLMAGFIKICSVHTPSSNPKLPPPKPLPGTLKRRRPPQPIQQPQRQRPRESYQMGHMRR
KLK7 zymogen act: proKLK7 zymogen activators, primary screen, biochemical, fluorescence intensity; purified proKLK7, EDANS-DABCYL substrate fluorescence; 100% is mature enzyme control, 0% vehicle; activation, % at 7 µM; Kallikrein-7 (Homo sapiens), P49862; 370,000 compounds, 0.9% hits; AID 652039, 2013;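 active means activation above the mean of all tested compounds plus 3 SD, computed per campaign excluding outliers beyond control limits, cut at about 13% in these data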
sPLA2-III inh: human group III sPLA2 inhibitors, primary screen, biochemical, QFRET, BODIPY PC-A2 liposome substrate. QFRET BODIPY PC-A2 liposome hydrolysis, fluorescence. inhibition, % at 12.2 µM. 370,000 compounds, 0.56% hits;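 active means inhibition above mean plus 3 SD of compounds lying within the high and low control bounds, cut at about 19% in these data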
PLCg1 inh: PLC-gamma1 enzyme inhibitors, primary screen, biochemical, fluorescence, purified enzyme. AID 720700, 2013. 370,000 compounds, 0.84% hits. inhibition, % at 12.2 µM. 1-phosphatidylinositol 4,5-bisphosphate phosphodiesterase gamma-1 (Homo sapiens), P19174. fluorogenic substrate; in the data active means inhibition above about 9.5%
ADAM17 inh: ADAM17 inhibitors, primary screen, biochemical, QFRET; 370,000 compounds, 0.83% hits; AID 720648, 2013; inhibition, % at 6.95 µM; recombinant ADAM17, EDANS/DABCYL FRET peptide cleavage;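 active means inhibition above the mean of compounds lying between control limits plus 3 SD, set per campaign, cut at about 8.5% in these data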
proKLK7 act conf: proKLK7 zymogen activators, confirmation, biochemical, fluorescence intensity, triplicate; shares compounds with KLK7 zymogen act; purified proKLK7, EDANS-DABCYL substrate fluorescence; scaled: vehicle 0, mature enzyme 100; activation, % at 7 µM; 3,200 compounds, 68% hits;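 active means activation, as change over the incubation, above the mean of all tested compounds plus 3 SD, cut at about 13% in these data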
EDANS interfere: EDANS-DABCYL substrate optical interference, artefact control for kallikrein-7 zymogen activator project, biochemical, fluorescence intensity, high throughput; no enzyme, 4 h; solvent 0%, active enzyme control 100%; activation, % at 7 µM; 3,200 compounds, 80% hits; shares compounds with KLK7 zymogen act;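 active means activation above the all-compound mean plus 3 SD, ignoring values outside control-based bounds, cut at about 4.8% in these data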;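 further: value is the 4 h activation minus the activation read at time zero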
K7 EDANS ctr: counter-screen for kallikrein-7 activators: EDANS-DABCYL interference, dose response; EC50, µM; 250 compounds, 20% hits; EDANS-DABCYL peptide fluorescence interference, no enzyme; shares compounds with KLK7 zymogen act; AID 720493;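 active means compounds that raise the fluorescence signal in this interference counterscreen, with EC50 at or below 10 µM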;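 further: intact quenched peptide substrate alone read at 355 nm excitation and 520 nm emission; signal is fluorescence gain from T0 to T4 after four hours at room temperature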
ADAM10 confirm: human ADAM10 inhibitors, confirmation, biochemical, QFRET, triplicate; shares compounds with ADAM10 inh; ADAM10 QFRET peptide cleavage, EDANS fluorescence; inhibition, % at 6.95 µM; 2,100 compounds, 1% hits; AID 743208, 2013;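 active means inhibition above about 20% chosen separately for each screening run, limit read from the data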
ADAM17 ctr: ADAM17 inhibitors, counter-screen for ADAM10 exosite inhibitor project, biochemical, QFRET, high throughput | ADAM17 QFRET peptide cleavage, EDANS fluorescence | shares compounds with ADAM10 inh | AID 743214, 2013 | inhibition, % at 6.95 µM | 2,100 compounds, 0.5% hits;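 active means mean triplicate inhibition above the solvent-only control wells' mean plus 3 SD, cut at about 12% in these data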
A number is an active result; n = inactive; x = no result shown.

SMILES | PLCb3 inh | ADAM10 inh | KLK7 zymogen act | sPLA2-III inh | PLCg1 inh | ADAM17 inh | proKLK7 act conf | EDANS interfere | others
C=CCCC(NC(=O)OCc1ccccc1)P(=O)(Oc1ccccc1)Oc1ccccc1 (centres undefined) | n | n | x | n | n | n | x | x
CC(C)(C)NC(=O)CN1C(=O)[C@@H](Cc2c[nH]c3ccccc23)N=C(c2ccccc2)c2ccccc21 | n | n | n | n | n | n | x | x
Cc1cccc(N2CCc3c2nc2ccccc2c3N)c1 | n | n | 21.9 | n | n | n | n | n
CC[C@@H]1C[C@H]2CC[C@H](O2)[C@H](C)C(=O)O[C@@H](C)C[C@@H]2CC[C@@H](O2)[C@@H](C)C(=O)O[C@H](C)C[C@H]2CC[C@H](O2)[C@H](C)C(=O)O[C@@H](C)C[C@@H]2CC[C@@H](O2)[C@@H](C)C(=O)O1 | n | n | n | n | n | n | x | x
COC(=O)C1=C(c2ccc(F)cc2OCc2ccccc2)C[C@@H]2CC[C@H]1N2C(=O)NCc1ccccc1 | n | n | n | n | n | n | x | x
COC(=O)[C@@]1(O)c2c(oc3cccc(O)c3c2=O)C=C[C@H]1O | n | n | n | n | n | n | x | x
COC(=O)C1=C(c2ccc(-c3ccccc3)c(F)c2)C[C@@H]2CC[C@H]1N2C(=O)NCc1cc(C)oc1C(F)(F)F | n | n | n | n | 10.0 | n | x | x
CCOC(=O)CC[C@@H]1CC[C@]2(CCCN(Cc3ccncc3)C2)O1 | n | n | n | n | n | n | x | x
Cc1[nH]c2ccccc2c1/C=N/O | n | n | n | n | n | n | x | x
COc1ccc(-c2cc(=Nc3cccc(C(=O)O)c3)c3cc(C)ccc3o2)cc1 | n | n | n | n | n | n | x | x
O=C(c1cc(-c2ccccc2)nc2ccccc12)N1CCC2(CC1)OCCO2 | n | n | n | n | n | n | x | x
O=c1[nH]c2ccccc2n1C1CCN(C(c2ccccc2OC(F)(F)F)c2nnnn2-c2ccc3c(c2)OCCO3)CC1 (centres undefined) | n | 33.5 | n | n | n | 15.4 | x | x | ADAM10 confirm=n;ADAM17 ctr=n
Cc1cc2c(C(C)C)c(O)c(O)c(C=O)c2c(O)c1-c1c(C)cc2c(C(C)C)c(O)c(O)c(C=O)c2c1O | n | 41 | n | n | n | 12 | x | x
COc1ccc2c(c1)c(C(=O)C(C)N1CCCCC1)c(C)n2C (centres undefined) | n | n | n | n | n | n | x | x
Cc1cc(=O)oc2cc(OCC(=O)N3CCN(C(C)c4ccccc4)CC3)c(Cl)cc12 (centres undefined) | n | n | 37.7 | n | n | n | 63.1 | 75.2
O=C(NCCN1CCC2(CC1)C(=O)NCN2c1ccccc1)c1ccc(F)c(F)c1 | n | n | n | n | n | n | x | x
O=c1[nH]c(=O)n(CCC2=CCCCC2)c(O)c1C=NC1CCN(Cc2ccccc2)CC1 | n | n | n | n | n | 8.9 | x | x
CC1(C)CN(S(=O)(=O)OCC(Cl)(Cl)Cl)C(=O)N1 | n | n | n | n | 9.8 | n | x | x
O=C(c1cccn2c(=O)c3ccccc3nc12)N1CCC2(CC1)OCCO2 | n | n | 40 | n | n | n | 42 | 49
Clc1cccc(N2Cc3cc(-c4ccccc4)ccc3-n3nncc3C2)c1 | n | n | n | n | 12 | n | x | x
COCCN1Cc2cc(=O)n3c([nH]c4ccccc43)c2C1=N | n | n | 22.1 | n | n | n | 18.9 | n | K7 EDANS ctr=n
OC1CN2CCC(O)C2C(O)C1O (centres undefined) | n | n | n | n | n | n | x | x
C[n+]1c(-c2ccccc2)c2cc(N)ccc2c2ccc(N)cc21 | n | n | n | n | n | n | x | x
O=C(c1cccn2c(=O)c3cc(Cl)ccc3nc12)N1CCC2(CC1)OCCO2 | n | n | 14 | n | n | n | 58 | 73
O=c1[nH]c2ccccc2n1C1CCN(C(c2cc3ccccc3o2)c2nnnn2Cc2ccccc2)CC1 (centres undefined) | n | 23.4 | n | n | n | n | x | x | ADAM10 confirm=n;ADAM17 ctr=n
SMILES | PLCb3 inh | ADAM10 inh | KLK7 zymogen act | sPLA2-III inh | PLCg1 inh | ADAM17 inh | proKLK7 act conf | EDANS interfere | others
CC(C)(C)NC(=S)N1Cc2ccccc2-n2nncc2C1 | n | n | n | n | 13 | n | x | x
COCCCn1c(N)c(C(=O)NCc2ccco2)c2nc3ccccc3nc21 | n | n | 34 | n | n | n | x | x
CC(C)(C)n1nnnc1C1CN=C(c2ccccc2)c2cc(Cl)ccc2N1 (centres undefined) | n | n | n | n | n | n | x | x
O=C(NC1CN2CCC1CC2)c1cc(-c2ccc(Cl)cc2)nc2ccccc12 (centres undefined) | n | n | n | n | n | n | x | x
Cc1[nH]c2ccccc2c1CCN | n | n | n | n | n | n | x | x
CSc1nc(N)c(N=Nc2ccc([As](=O)(O)O)cc2)c(=O)[nH]1 | n | n | n | n | n | 9.1 | x | x
CC(C(=O)c1ccc2ccccc2c1)N1CCCCC1 (centres undefined) | n | n | 32 | n | n | n | n | n
CN(C)[C@@H]1C(=O)C(C(N)=O)=C(O)[C@@]2(O)C(=O)C3=C(O)c4c(O)ccc(Cl)c4[C@@](C)(O)C3C[C@@H]12 (some centres undefined) | n | n | 24.6 | n | n | n | 16.8 | 16.9
CCCCn1c(NC(=O)c2ccc(Br)o2)c(C(=O)OCC)c2nc3ccccc3nc21 | n | n | 19 | n | n | n | x | x
CCCCn1c(N)c(C(=O)NCCN2CCOCC2)c2nc3ccccc3nc21 | n | n | n | n | n | n | x | x
O=c1c2ccccc2[nH]c(=S)n1-c1cccnc1 | n | n | n | n | n | n | x | x
